High-throughput results from PubChem.
In the library only some 9.4% were active in any assay of this set; here they are far more common.
FLuc counter: counter-screen for miR-21 project: firefly luciferase inhibitors or activators; Potency, µM (highest dose often 57.5 µM), hits mostly inhibitors; hit rate 6.9% among 360,000; AID 588342; purified FLuc, Km substrates, luminescence inhibition; note: nearly all actives have a fitted effect of over 55% in size
Target sequence (P08659 whole entry, looked up): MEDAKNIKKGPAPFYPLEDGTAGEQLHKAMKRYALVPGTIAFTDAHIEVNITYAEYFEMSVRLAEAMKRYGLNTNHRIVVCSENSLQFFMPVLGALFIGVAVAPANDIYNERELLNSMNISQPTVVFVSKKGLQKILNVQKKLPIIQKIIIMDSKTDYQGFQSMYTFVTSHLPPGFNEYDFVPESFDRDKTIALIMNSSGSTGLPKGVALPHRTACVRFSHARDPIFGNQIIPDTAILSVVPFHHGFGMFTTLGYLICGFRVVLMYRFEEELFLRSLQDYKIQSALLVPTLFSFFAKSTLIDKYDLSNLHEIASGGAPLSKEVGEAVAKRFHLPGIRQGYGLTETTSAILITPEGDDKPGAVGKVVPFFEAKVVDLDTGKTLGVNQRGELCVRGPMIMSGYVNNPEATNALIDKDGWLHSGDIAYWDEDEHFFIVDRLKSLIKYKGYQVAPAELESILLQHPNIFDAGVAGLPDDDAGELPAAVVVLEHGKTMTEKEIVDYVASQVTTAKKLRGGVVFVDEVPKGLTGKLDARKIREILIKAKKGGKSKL
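Purified P. pyralis luciferase, 10 nM final, with Km-level 10 uM D-luciferin and 10 uM ATP in 50 mM Tris acetate pH 7.5, 10 mM Mg acetate, 0.01% Tween-20, 0.05% BSA; 6-point qHTS titration about 60 µM downward; luminescence read.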
ELG1 DNA repair: ELG1-dependent DNA repair inhibition; HEK293T ELG1-luciferase reporter, luminescence, 16 h; DNA damage induced by 5-fluorouridine; Potency, µM (doses to about 46.1 µM), actives largely listed as inhibitors; hit rate 2.3% among 330,000; AID 504467; note: nearly all actives have a fitted effect of over 55% in size
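HEK293T cells expressing luciferase-tagged ELG1 (2,000/well) received 5-Fluorouridine plus compound or DMSO for 16 hr at 37 °C. Luciferase was read by ONE-Glo luminescence after 30 min at room temperature.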
ELG1 genotoxic: induces genotoxicity in HEK293T cells with luciferase-tagged ELG1; HEK293T ELG1-luciferase reporter, luminescence, 16 h; Potency, µM (titrated, usually from 46 µM), most hits filed as activators; hit rate 1.3% among 330,000; AID 504466; note: nearly all actives have a fitted effect of over 60% in size
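Reporter readout depends on ELG1 protein level, which increases with genetic stress. After 16 hr compound exposure at 37 °C, luciferase activity was quantified using ONE-Glo.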
NPC1 promoter act: activators of NPC1 promoter. Huh7 NPC1 promoter luciferase reporter, 24 h. Potency, µM (titrated, usually from 9.22 µM), actives largely listed as activators. hit rate 2.4% among 320,000. AID 485313; note: nearly all actives have a fitted effect of over 60% in size
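Luciferase expression driven by the NPC1 promoter was measured in stably transfected Huh7 cells after a 24 h compound incubation, using a luciferase reagent and a luminescence read.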
Rab9 prom act: activates the Rab9 promoter; Potency, µM (doses to about 9.22 µM), usual class: activators; Huh7 Rab9 promoter-luciferase reporter, luminescence, 24 h; hit rate 2.8% among 320,000; note: nearly all actives have a fitted effect of over 60% in size
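Promoter activation is measured as luciferase luminescence in Huh7 cells stably transfected with a Rab9 promoter–luciferase construct, following 24 h compound exposure at 37 °C and 10 min reagent incubation at ambient temperature.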
SMN2 splice enh: enhancers of SMN2 splice variant expression; HEK293 SMN2-luciferase splicing reporter, luminescence, 30-36 h; Potency, µM (top dose mostly 46.1 µM), usual class: activators; hit rate 2.8% among 210,000; AID 1458; note: nearly all actives have a fitted effect of over 55% in size
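HEK293 cells carry an SMN2 […]–luciferase reporter in which exon 7 inclusion puts luciferase in frame. Cells were plated 10-12 h before compound addition, then incubated 30-36 h at 37C. ONE-Glo luminescence was read; sodium butyrate at 4.5 mM final served as control.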
Numbers stand for hits; [ ] = another dose, or the depositor's remark. Calls come from the whole dose curve; as a rule, active = well fitted curve in the direction sought with a large enough effect; inconclusive = small, poorly fitted or top-dose-only effect, or another doubt; inactive = no such curve, though single readings can be large; an effect the other way counts as inactive or inconclusive.

Results for CSCC[C@H](NC(=O)Cc1c(C)c2c(cc(C)c3c(C)coc32)oc1=O)C(=O)O ?
FLuc counter: 19µM; ELG1 DNA repair: inactive; ELG1 genotoxic: inactive; NPC1 promoter act: inactive; Rab9 prom act: inactive

How did CC(C)NC(=O)CSc1cn(CC(=O)N2CCCCCC2)c2ccccc12 do in these assays?
FLuc counter: inactive

What do the screens show for `COc1cccc(Nc2nc(-c3cccnc3)cs2)c1`?
FLuc counter: 4.8µM; ELG1 DNA repair: inconclusive; ELG1 genotoxic: inconclusive; NPC1 promoter act: inconclusive; Rab9 prom act: inconclusive

How did CN(C)c1ccc(/C=N/NC(=O)c2ccc3c(c2)OCO3)cc1 do in these assays?
FLuc counter: 8.5µM; ELG1 DNA repair: inconclusive; ELG1 genotoxic: inconclusive; NPC1 promoter act: inconclusive; Rab9 prom act: inconclusive

What do the screens show for `Cc1cccc(NC(=O)CCS(=O)(=O)c2cc(Br)cc3c2N(C(=O)C2CC2)CC3)c1`?
FLuc counter: inactive; SMN2 splice enh: inactive

How did Cc1cccc(C)c1NC(=O)CSc1ncc2c(n1)-c1ccc(Cl)cc1N(Cc1ccccc1)S2(=O)=O do in these assays?
FLuc counter: inactive

How did CC(=O)Nc1cccc(-c2nn[nH]n2)c1 do in these assays?
FLuc counter: inactive; ELG1 DNA repair: inactive; ELG1 genotoxic: inactive; NPC1 promoter act: inactive; Rab9 prom act: inactive

How did Cn1c(-c2ccc(Br)o2)nc2ccccc21 do in these assays?
FLuc counter: 2.4µM; ELG1 DNA repair: inconclusive; ELG1 genotoxic: inconclusive; NPC1 promoter act: 1.4µM; Rab9 prom act: 1.4µM; SMN2 splice enh: 13µM

Results for CCn1cc(C(=O)N(C)c2cc(C)ccc2C)c2cc(OC)c(OC)cc2c1=O ?
FLuc counter: inactive; SMN2 splice enh: inactive

Results for COc1ccc(Cl)cc1NC(=O)CN1C(=O)COc2ccc(S(=O)(=O)NC3CCCC3)cc21 ?
FLuc counter: inactive

How did Cc1c(C(=O)NCc2cccnc2)oc2ccc(S(=O)(=O)N3CCCCC3)cc12 do in these assays?
FLuc counter: inactive; ELG1 DNA repair: 5.8µM; ELG1 genotoxic: inactive; NPC1 promoter act: inactive; Rab9 prom act: inactive; SMN2 splice enh: inactive

How did Clc1ccc(CSc2cc3c(nn2)-c2ccccc2CC3)cc1 do in these assays?
FLuc counter: 12µM; ELG1 DNA repair: inconclusive; ELG1 genotoxic: inactive; NPC1 promoter act: inconclusive; Rab9 prom act: inactive; SMN2 splice enh: inactive

How did COc1ccc(-n2c(C)nc3cc(C(=O)NC4CCCC4)ccc32)cc1 do in these assays?
FLuc counter: inactive

Results for Cc1nn(CC(=O)N2CCN(c3ccccc3)CC2)c(=O)c2cc3sccc3n12 ?
FLuc counter: inactive; SMN2 splice enh: inactive

What do the screens show for `COc1cccc(/C=C2\SC(=S)N(N3C(=O)CCCC3=O)C2=O)c1`?
FLuc counter: 21.3µM; ELG1 DNA repair: inconclusive; ELG1 genotoxic: inactive; NPC1 promoter act: inactive; Rab9 prom act: inactive; SMN2 splice enh: inactive

How did COc1cccc(/C=C2\N=C(C3CCCCC3)OC2=O)c1OC do in these assays?
FLuc counter: 15.1µM; ELG1 DNA repair: inactive; ELG1 genotoxic: inactive; NPC1 promoter act: inactive; Rab9 prom act: inactive; SMN2 splice enh: inactive

Results for N#C/C(=C\Nc1ccccn1)C(=O)c1ccco1 ?
SMN2 splice enh: inactive[9.22 µM]

Results for COc1cc2c(cc1OC)CN(C(=O)COc1ccc(C)c(C)c1)CC2 ?
FLuc counter: inactive; ELG1 DNA repair: 18.4µM; ELG1 genotoxic: inactive; NPC1 promoter act: inactive; Rab9 prom act: inactive; SMN2 splice enh: inactive

Results for COc1cccc([C@@H]2Oc3ccc(OC)cc3C(=O)[C@H]2OC(=O)N[C@H]2CCCc3ccccc32)c1 ?
SMN2 splice enh: inactive

What do the screens show for `CC[C@@H](C)[C@H](NC(=O)Cc1c(C)c2c(cc(C)c3c(C)coc32)oc1=O)C(=O)O`?
FLuc counter: inconclusive; ELG1 DNA repair: inactive; ELG1 genotoxic: inactive; NPC1 promoter act: inactive; Rab9 prom act: inactive[1.84 µM]

How did O=C(Nc1nccs1)c1ccc(S(=O)(=O)NCc2cccs2)cc1 do in these assays?
FLuc counter: inactive; ELG1 DNA repair: 18µM; ELG1 genotoxic: inactive; NPC1 promoter act: inactive; Rab9 prom act: inactive; SMN2 splice enh: inactive

Results for Cc1nn(-c2ccccc2)c(C)c1C(=O)OCC(=O)Nc1ccccc1 ?
FLuc counter: 9.53µM; ELG1 DNA repair: inconclusive; ELG1 genotoxic: inactive; NPC1 promoter act: inconclusive; Rab9 prom act: inconclusive

How did CC(Cc1cccs1)NC(=O)Nc1ccc(Cl)cc1 (stereo not drawn) do in these assays?
FLuc counter: 12µM; ELG1 DNA repair: inconclusive; ELG1 genotoxic: 5.6µM; NPC1 promoter act: inconclusive; Rab9 prom act: inconclusive; SMN2 splice enh: inactive

Results for Cc1ccc(-n2c(=O)c3ccc(C(=O)NCc4ccccc4Cl)cc3n(CC(=O)Nc3cccc(F)c3)c2=O)cc1 ?
FLuc counter: inactive; SMN2 splice enh: inactive

Results for CCCN(CCC)C(=O)c1c[nH]c2ccc(S(=O)(=O)N(C)c3ccc(Cl)cc3)cc2c1=O ?
FLuc counter: inactive

Results for COc1cccc(NC(=O)Cc2nnc(SCCOc3ccccc3)n2C)c1 ?
FLuc counter: inactive; ELG1 DNA repair: inactive; ELG1 genotoxic: inactive; NPC1 promoter act: inactive; Rab9 prom act: inactive; SMN2 splice enh: inactive

Results for Cc1cc(C(=O)CSc2nnnn2C)c(C)n1Cc1ccco1 ?
FLuc counter: 13µM; ELG1 DNA repair: inconclusive; ELG1 genotoxic: inconclusive; NPC1 promoter act: 2.8µM; Rab9 prom act: 2.8µM

What do the screens show for `Cc1ccc2nc(C)cc(N/N=C/c3cccnc3)c2c1`?
FLuc counter: inactive; ELG1 DNA repair: inactive; ELG1 genotoxic: inactive; NPC1 promoter act: inactive; Rab9 prom act: inactive

How did N#Cc1c(C(F)(F)F)cc(-c2cccs2)nc1SCC(=O)Nc1ccc(F)cc1 do in these assays?
FLuc counter: inactive; SMN2 splice enh: inactive

What do the screens show for `CN(C)c1ccc(/C=N\NC(=O)c2cnc3ccccc3c2)cc1`?
SMN2 splice enh: inactive[9.22 µM]

Results for CCOc1ccc(N(C(=O)c2ccc(Cl)cc2)S(=O)(=O)c2ccc3c(c2)n(C)c(=O)n3C)cc1 ?
FLuc counter: inactive; SMN2 splice enh: inactive
